# Experiment: MELAS cybrid and Rieske KO viability enhancers – cell-based, MELAS cybrids, Rieske KO mouse fibroblasts, CellTiter-Glo, primary screen (AID 1508586);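 note: test concentration not given here; z relative to plate mean and SD of compound and empty wells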
# Conditions: Rieske KO mouse fibroblast survival, low glucose, CellTiter-Glo 72 h
row,SMILES,z-score
1,Cc1ccc(Cl)cc1NC(=O)N[C@H]1C[C@H]2C(=O)N[C@H](C(C)C)C(=O)N2C1,0.0408
2,CC(C)/C=C/CNc1cc(C(=O)NCc2cn3ccccc3n2)cc(S(=O)(=O)NC(C)C)c1,-0.726
3,COc1ccc(CN2C[C@@H](CN3CCOCC3)C[C@@H](C(=O)NCC(C)C)C2)cc1OC,-0.053
4,COCCCNC(=O)c1nn(C)c2c1CN(C(=O)Cc1c(C)[nH]c3c(F)cccc13)CC2,-0.829
5,COC(=O)c1c(NC(C)=O)c2cc(NCc3sccc3C)cnc2n1CC1CCCO1 (stereo not given),0.989
6,O=c1c(-c2ccccc2Cl)cc2c(n1Cc1ccncc1)CCN(Cc1ccnc3ccccc13)C2,-0.0903
7,Cc1nc2sccn2c1CN1CCC2(CC1)C(=O)N(CC(C)C)C(=O)N2CCc1ccccc1,-0.675
8,CCC(CC)CNc1cc(C(=O)NCCN(C)C)cc(S(=O)(=O)Nc2ccc(OC)cc2)c1,0.972
9,Cc1ccc(-c2cc(C(=O)NCc3c(C)nn(C)c3C)cc(S(=O)(=O)N3CCOCC3)c2)s1,-0.219
10,COc1cccc(COC2CN(CCc3ccccc3)C(=O)CN(C(=O)CN3CCOC3=O)C2)c1 (stereo not given),-0.325
11,CN1CCCC1CCNC(=O)[C@H]1CNC[C@@H](COc2cccc(F)c2)C1 (stereo not given in full),0.269
12,COc1ccc(/C=C/CN2CCc3c(cc(-c4cccc(-n5nc(C)cc5C)c4)c(=O)n3C)C2)cc1,-0.157
13,CCc1cc(C(=O)N2CC(=O)N(Cc3ccc(OC)cc3)CC(OCc3ccncc3)C2)n(C)n1 (stereo not given),-0.65
14,CC(C)CCN1C(=O)N(CC(N)=O)C(=O)C12CCN(Cc1nc3ccccc3s1)CC2,-0.574
15,CC(C)CCNc1cc(C(=O)N[C@H]2CCCCNC2=O)cc(S(=O)(=O)NC(C)C)c1,0.262
16,Cc1ccccc1CN[C@H]1C[C@H]2C(=O)N[C@@H]([C@@H](C)O)C(=O)N2C1,-0.372
17,CCn1nc(C(=O)N2CCCC2)c2c1CCC(NCCC1=CCCCC1)C2 (stereo not given),-0.76
18,COCC(=O)Nc1c(C(=O)OC)n(C)c2ncc(NCc3cnn(C)c3C)cc12,-0.209
19,Cc1csc(-c2cc(C(=O)NCCC3CCCN3C)cc(S(=O)(=O)N3CCOCC3)c2)c1 (stereo not given),-0.54
20,CN1CCCc2cc(C(=O)N3CC(=O)N(Cc4ccccc4)CC(OCc4ccccn4)C3)ccc21 (stereo not given),-0.731

row,SMILES,z-score
1,COC(=O)c1c(NC(=O)C2CCCO2)c2cc(NCc3ccccn3)cnc2n1CCc1ccccc1 (stereo not given),-0.0393
2,CCN1CCN(C(=O)c2cc(-c3cc(C)cs3)cc(S(=O)(=O)N3CCOCC3)c2)CC1,-0.432
3,CC(C)C[C@H]1NC(=O)[C@H]2CN(C(=O)OCc3ccccc3)CCN2C1=O,-0.118
4,CN1CCCC1CCNC(=O)c1cc(-c2ccccc2)cc(S(=O)(=O)N2CCSCC2)c1 (stereo not given),-0.0913
5,O=C1N[C@H](CO)C(=O)N2CCN(C(=O)c3ccc(F)cc3)C[C@H]12,-0.948
6,CCn1nc(C(=O)N2CCCC2)c2c1CCC(N1CCN(c3ccccc3OC)CC1)C2 (stereo not given),-0.558
7,CCc1nc(CNc2cc(C(=O)N[C@H](C)c3ccc(OC)cc3)cc(S(=O)(=O)N(C)C)c2)c(C)[nH]1,-0.167
8,COC(=O)c1c(NC(=O)CCc2ccccc2)c2cc(NC(C)C(C)(C)O)cnc2n1C (stereo not given),-0.398
9,C=CCn1nc(C(=O)N2CCOCC2)c2c1CCC(NCc1ccc(Cl)s1)C2 (stereo not given),-0.989
10,COc1cc(CN2CCc3c(cc(Cc4ccccc4C)c(=O)n3CC3CC3)C2)ccc1O,-0.319
11,CC(=O)c1cccc(-c2cc3c(n(C)c2=O)CCN(C(=O)c2ccc4[nH]c5c(c4c2)CCCC5)C3)c1,-0.491
12,COc1cc(/C=C/CN2CC(=O)N(C(C)C)CC(OCc3noc(C)n3)C2)ccc1O (stereo not given),-0.562
13,COc1cccc(C(=O)N2CCN3C(=O)[C@H](C(C)C)NC(=O)[C@H]3C2)c1,-0.513
14,CCc1cc(C(=O)N2CCc3c(c(C(=O)N4CCN(c5ccccc5)CC4)nn3CC)C2)n(C)n1,-0.0183
15,COCCn1c(C(=O)OC)c(NC(=O)c2ccco2)c2cc(NC3CCc4ccccc4C3)cnc21 (stereo not given),-2
16,CCn1cc(CN2CCN3C(=O)[C@@H]4C[C@@H](O)CN4C(=O)[C@H]3C2)c(C)n1,-0.193
17,COc1ccc(CN2C[C@@H](CN3CCOCC3)C[C@@H](C(=O)NCC3CCCO3)C2)cc1OC (stereo not given in full),0.461
18,CN1CC(=O)N2CCN(C(=O)NCc3ccccc3)C[C@@H]2C1=O,-0.297
19,CC(C)CN1CC(OCc2cccc(F)c2)CN(Cc2cccn2-c2ncccn2)CC1=O (stereo not given),-0.624
20,CC(C)C[C@H]1C(=O)N2CCN(Cc3cnn(-c4ccccc4)c3)C[C@@H]2C(=O)N1C,-0.165
